The values that follow come from PubChem BioAssay.

Values joined by “and” are separate entries in the source; they are usually repeats but may differ in a detail not shown here. Equal entries are not always repeated. Records with an inconclusive call do not appear. A structure can be active in one record and inactive in another. Active and inactive are the calls of the source. Unless noted, no cut-off is given here; in the data, nearly all actives have AC50 up to about 26 µM.

The test system of test [1] is Neuropilin-2 / VEGF-C interaction (human). Put plainly: inhibitors of NRP2–VEGF-C binding, biochemical, microplate binding format, z-score (AID 743281; call rule not given here). Conditions: microplate NRP2/VEGF-C binding assay; stronger effect = lower value.
Test [2] can be described thus: growth inhibition of DIPG glioma cells, dose response, cell-based, SU-DIPG-XVII, MIPE5.0, CellTiter-Glo, qHTS (AID 1347060).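 For AC50: cells exposed to compound for 48 hours before viability readout.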 Conditions: SU-DIPG-XVII viability, CellTiter-Glo ATP luminescence. On the technique in general: Cellular ATP, detected with luciferase, serves as a proxy for viable cell number.
Test [3] can be described thus: growth inhibition of DIPG glioma cells, dose response, cell-based, SU-DIPG-XIII, MIPE5.0, CellTiter-Glo, qHTS (AID 1347064; cut-off not given, nearly all actives have AC50 up to about 23 µM;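 for AC50: cells exposed to compound for 48 hours before the viability read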). Particulars: SU-DIPG-XIII viability, CellTiter-Glo ATP luminescence.
The nature of test [4]: viability loss in pontine glioma line – cell-based, SU-DIPG-XXV, MIPE5.0, CellTiter-Glo, qHTS, dose response (AID 1347065).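 Note: cells exposed to compound for 48 hours before ATP readout.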 Conditions: CellTiter-Glo ATP luminescence.
Test [5] is described as follows: JHH-DIPG-1 glioma cell viability, MIPE5.0 library, CellTiter-Glo luminescence, qHTS (AID 1347067).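 Note: cells exposed to compound for 48 hours before readout.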 Particulars: JHH-DIPG-1 glioma viability, CellTiter-Glo ATP luminescence.
Test [6] is described as follows: SU-DIPG-XXV glioma cell viability, MIPE5.0 library, qHTS (AID 1347068; cut-off not given, nearly all actives have IC50 up to about 30 µM;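 for IC50: cells exposed to compound for 48 hours before viability readout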).
For test [7], the target named is ATP-dependent translocase ABCB1 (Homo sapiens) (UniProt P08183). As to the kind of experiment: MDR1 (ABCB1) efflux transporter inhibition, cell-based (AID 377; in the data active = fluorescence slope change above about 50%). Conditions: MDR1-expressing cells, fluorescent substrate accumulation slope; stronger effect = higher value; concentration not given here.
A short description of test [8]: growth inhibition of DIPG glioma cells, dose response, cell-based, SU-DIPG-XIII, MIPE4.0, CellTiter-Glo, qHTS (AID 1347061; cut-off not given, nearly all actives have AC50 up to about 37 µM;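 note: cells exposed to compound for 48 hours before readout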). Particulars: SU-DIPG-XIII viability, CellTiter-Glo ATP luminescence.
The nature of test [9]: growth inhibition of DIPG glioma cells, dose response, cell-based, JHH-DIPG-1, MIPE4.0, CellTiter-Glo, qHTS (AID 1347062; cut-off not given, nearly all actives have AC50 up to about 27 µM). Conditions: JHH-DIPG-1 viability, CellTiter-Glo ATP luminescence.
A short description of test [10]: growth inhibition of DIPG glioma cells, dose response, cell-based, SU-DIPG-IV, MIPE4.0, CellTiter-Glo, qHTS (AID 1347063; cut-off not given, nearly all actives have AC50 up to about 30 µM;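 note: compound exposure lasted 48 hours before the viability readout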). Particulars: SU-DIPG-IV viability, CellTiter-Glo ATP luminescence.
Test [11] in a line: SU-DIPG-VI glioma cell viability, MIPE4.0 library, CellTiter-Glo luminescence, qHTS (AID 1347066; cut-off not given, nearly all actives have AC50 up to about 30 µM;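 note: cells exposed to compound for 48 hours before readout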). Conditions: CellTiter-Glo ATP luminescence.
Test [12] can be described thus: reducers of polyQ inclusions in PC12 cells, cell-based, NGF-treated PC12, GFPQ80 (AID 1614).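 Note: lower means fewer inclusions and 0 means no inclusions at all.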 Particulars: PC12 NGF-treated GFP-polyQ80 inclusion reduction.
The nature of test [13]: circadian clock period modulators, cell-based, LOPAC library, luminescence reporter (AID 2774; call rule not given here;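 note: values are relative to mean of DMSO wells on each plate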). Particulars: circadian reporter cells, at 7 µM, actives lie on both sides.
Test [14] deals with Hepatitis C virus NS3 helicase. As to the kind of experiment: HCV NS3 helicase inhibitors, primary screen, biochemical, fluorescence polarization, LOPAC1280 library (AID 687035; in the data active = inhibition above about 37%). Particulars: Purified HCV NS3 helicase, Cy5-dT15 ssDNA binding fluorescence polarization; stronger effect = higher value; concentration not given here. (In general: In fluorescence polarisation assays a small probe gives low polarisation when free and higher when bound to something large.)

Test [15] is described as follows: Cy5 fluorescence quenching or enhancement artefacts, artefact control for HCV NS3 helicase inhibitor project, biochemical, LOPAC1280 (AID 687037; call rule not given here). Particulars: Cy5-DNA-NS3h complex fluorescence interference counterscreen. For orientation: The purpose of a counterscreen is to sort out artefacts and off-target activity.
The nature of test [16]: phospholipid biosynthesis inhibitors in animal cells, primary screen, cell-based, LOPAC library, screen 4 (AID 1347384; call rule not given here). Particulars: phospholipid biosynthesis inhibition screen, at 10 µM.
A short description of test [17]: LFS_MB_P medulloblastoma growth inhibition, cell-based, chromothripsis tumors, cisplatin or BGB combos (AID 1671449; in the data active = inhibition above about 80%;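 note: cells exposed for 96 hours; 0% = vehicle DMSO and 100% = killing by high DMSO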). Particulars: LFS_MB_P medulloblastoma cells.
Test [18] in a line: HDN33 neuroblastoma growth inhibition, cell-based, chromothripsis tumors, cisplatin or BGB combos (AID 1671450; in the data active = inhibition above about 80%;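 note: cells exposed to compound for four days; 0% = vehicle DMSO and 100% = cell killing by high DMSO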). Conditions: HDN33 neuroblastoma cells, stronger effect = higher value.
Test [19] in a line: ICB984 medulloblastoma cell growth inhibition, synergistic combos for chromothripsis tumors, cisplatin or BGB combos (AID 1671451; call rule not given here;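 note: cells exposed for 96 hours before readout; 0% = vehicle DMSO and 100% = killing by high DMSO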). Particulars: ICB984 medulloblastoma cells, drug combinations, stronger effect = higher value.

Sequence of ATP-dependent translocase ABCB1 (Homo sapiens) (P08183 whole entry, looked up): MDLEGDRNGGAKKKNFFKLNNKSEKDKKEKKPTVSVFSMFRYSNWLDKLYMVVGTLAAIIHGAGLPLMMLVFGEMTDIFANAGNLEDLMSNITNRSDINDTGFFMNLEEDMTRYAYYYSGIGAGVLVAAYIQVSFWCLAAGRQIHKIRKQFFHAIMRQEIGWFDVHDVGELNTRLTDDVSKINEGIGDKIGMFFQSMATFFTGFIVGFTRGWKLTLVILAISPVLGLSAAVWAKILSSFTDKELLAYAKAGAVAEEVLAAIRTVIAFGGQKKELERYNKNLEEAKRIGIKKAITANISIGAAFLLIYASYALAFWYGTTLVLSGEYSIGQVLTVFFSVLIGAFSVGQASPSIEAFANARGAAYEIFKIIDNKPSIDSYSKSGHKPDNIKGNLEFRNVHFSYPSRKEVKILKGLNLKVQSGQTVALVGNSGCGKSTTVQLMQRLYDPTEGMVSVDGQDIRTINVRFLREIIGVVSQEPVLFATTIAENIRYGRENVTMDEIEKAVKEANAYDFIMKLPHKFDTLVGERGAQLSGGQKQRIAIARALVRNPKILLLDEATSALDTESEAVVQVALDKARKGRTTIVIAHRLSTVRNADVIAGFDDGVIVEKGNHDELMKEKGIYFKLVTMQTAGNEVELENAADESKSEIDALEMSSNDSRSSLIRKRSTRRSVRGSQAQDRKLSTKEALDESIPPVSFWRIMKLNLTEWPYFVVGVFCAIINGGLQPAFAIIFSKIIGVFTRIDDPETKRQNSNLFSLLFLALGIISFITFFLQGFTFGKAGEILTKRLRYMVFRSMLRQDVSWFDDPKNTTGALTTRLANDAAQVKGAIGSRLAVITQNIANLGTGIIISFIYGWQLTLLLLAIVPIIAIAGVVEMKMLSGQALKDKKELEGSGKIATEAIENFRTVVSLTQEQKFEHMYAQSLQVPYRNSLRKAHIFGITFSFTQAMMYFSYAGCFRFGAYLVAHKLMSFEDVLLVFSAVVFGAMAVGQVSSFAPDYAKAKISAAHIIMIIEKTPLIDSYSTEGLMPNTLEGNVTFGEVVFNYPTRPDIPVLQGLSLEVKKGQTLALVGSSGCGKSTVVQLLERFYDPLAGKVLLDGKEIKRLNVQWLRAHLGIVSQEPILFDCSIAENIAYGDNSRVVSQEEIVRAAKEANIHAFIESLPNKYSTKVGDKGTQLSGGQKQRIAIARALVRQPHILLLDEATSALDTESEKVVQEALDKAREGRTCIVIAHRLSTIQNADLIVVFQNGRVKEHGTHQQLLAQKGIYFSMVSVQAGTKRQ

Turning to `Cc1onc(-c2ccccc2)c1-c1ccc(S(N)(=O)=O)cc1`, the z-score in test [1] is 0.865 (inactive). In addition, the outcome in test [2], in [3], in test [4], in test [5] and in test [6] was inactive.
Take `CCCSc1ccc2nc(NC(=O)OC)[nH]c2c1`: the fluorescence slope change in test [7] was 97.2% (active).
For the compound `Cc1cccc(Nc2ccncc2S(=O)(=O)NC(=O)NC(C)C)c1`, in test [1], the z-score was 0.676 (inactive). The result in test [8], in test [9], in [10] and in test [11] was inactive.
Consider `C[C@@H]1O[C@@H](OC[C@H]2O[C@@H](Oc3c(-c4ccc(O)c(O)c4)oc4cc(O)cc(O)c4c3=O)[C@H](O)[C@@H](O)[C@@H]2O)[C@H](O)[C@H](O)[C@H]1O`, for which the inclusion score in [12] was found to be 2. The z-score in [1] is 0.702 (inactive).
On to `COc1ccc2cc(CCC(C)=O)ccc2c1`, for which the inclusion score in [12] turned out to be 2.
The term inhibition denotes the relative decrease from the control value, in per cent. For the compound `Cn1c(=O)c2[nH]cnc2n(C)c1=O`, the fluorescence slope change in test [7] is 7.6% (inactive) and 62.3% (active). Further, the inclusion score in test [12] was determined as 1.5. The period change in [13] is 0.14 h (inactive). Also, the inhibition in test [14] is -2% (inactive); in test [17] (at 0.5 µM, stronger effect = higher value) it was 15.2% (inactive) and -21.4% (inactive) and -26.2% (inactive); in test [17] (measured here: combination with BGB IC20, at 0.005 µM) it was -5.83% and -14.3% and -19.1%; in [17] (measured here: combination with BGB IC40, at 0.005 µM), -32.6% and -34.3% and -25.4%; in [17] (measured here: combination with BGB IC40, at 0.05 µM), -28.1% and -16.1% and -10.3%; in test [17] (measured here: combination with cisplatin, at 0.5 µM, stronger effect = higher value) it was 57.5% and -49.4% and -30.2%. Besides, the inhibition in [17] (measured here: combination with cisplatin, at 5 µM, stronger effect = higher value) was -12.8% and -12% and -12.6%; in test [18] (BGB combo, at 5 µM), -6.91% and -17% and -18.3%; in [18] (at 0.5 µM), 1.38% (inactive) and 2.18% (inactive) and -18.5% (inactive); in [18] (cisplatin combo, at 5 µM) it was 14.2% and 15.4% and -46.9%; in [18] (measured here: with BGB IC20 combination, at 0.5 µM), 4.11% and 8.06% and -21.1%; in test [18] (measured here: with cisplatin IC20 combination, at 0.5 µM), 9.64% and 13.8% and 3.17%. The inhibition was -10.4% and -21.4% and -26.1% in test [18] (single agent, at 5 µM); -1.06% and -2.94% and -4.47% in test [19] (BGB IC20 combo, at 0.005 µM); -42.4% and 6.67% and -13.1% in [19] (BGB IC40 combo, at 0.005 µM); -45.5% and -37.4% and -12% in test [19] (BGB IC40 combo, at 0.05 µM); -27.5% (inactive) and -16.4% (inactive) and -30.3% (inactive) in test [19] (at 0.5 µM); -49.6% and -37.4% and -12% in [19] (cisplatin combo, at 0.05 µM). The inhibition was -29.5% and -23.4% and -59.1% in test [19] (cisplatin combo, at 0.5 µM); -24.5% and 11.4% and -42.2% in [19] (cisplatin combo, at 5 µM); -5.05% and -45.4% and 1.22% in [19] (measured here: 5 uM single agent, at 5 µM). The fluorescence ratio (interference) in test [15] is 0.9 (inactive). For the same compound, the result in test [2], in test [8], in test [9], in test [10], in test [3] and in test [4] was inactive. Besides, the result in test [11], in [5], in test [6] and in test [16] was inactive.
As to `C[C@H]1C[C@@H]2[C@H]([C@@H](O)C[C@@]3(C)[C@H]2CC[C@]3(O)C(=O)CO)[C@@]2(C)C=CC(=O)C=C12`, in [7], the fluorescence slope change is 127% (active). Besides, the outcome in test [2], in [9], in test [3], in test [4], in test [5] and in test [6] was inactive.
Consider `CC1=C(C(=O)O)N2C(=O)[C@@H](NC(=O)[C@H](N)c3ccccc3)[C@H]2SC1`, for which, in [7], the fluorescence slope change was 94.6% (active). Also, the compound was called inactive in test [1].
Turning to `c1ccc2c(CC3=NCCN3)cccc2c1`, the inclusion score in test [12] was 1.5.
As usually defined, the AC50 is the midpoint of the concentration-response curve, whichever way the signal moves. As a reminder, the IC50 is the concentration at which inhibition is half-maximal. On to `Cc1cccc(CN2CCN(C(c3ccccc3)c3ccc(Cl)cc3)CC2)c1` (stereo unspecified), for which the concentration at half-maximal activity (AC50) in test [2] is 23.5 µM (active); in [10] it was 18.7 µM (active); in [3], 20.9 µM (active); in [11], 20.9 µM (active); in test [5], 16.6 µM (active). Moreover, in [6], the 50% inhibitory concentration (IC50) is 23.5 µM (active).
